This is a sample that favours compounds with a hit; in the whole collection about 1.8% have one here.
pAkt inh: Akt phosphorylation inhibition; activity change, % for hits at 50 µM; AID 651550; 0.32% of 360,000 active; Neuro2A IGF-stimulated pAkt S473 HTRF, 20 min; active compounds read low; in the data active = activity change below about -80%; inconclusive = mostly about -51% to -80%; also: % is scaled to controls: 0 for no effect and ±100 for the full control effect
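Neuro2A cells in DMEM with 0.5% FBS, overnight at 37 deg C, given compound at single 50 µM final, then IGF (6 nM final) for 20 min at 37 deg C. Lysed; phospho-Akt Ser473 by HTRF after 24 h, 665/615 ratio.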
Mm-Cpn inhibitor: M. maripaludis TRiC chaperonin inhibition; purified Mm-Cpn ATPase, ADP Transcreener TR-FRET; Potency, µM (series often up to 76.9 µM), without a hit: at the highest dose activity, negative = inhibition, usual class: inhibitors; 0.031% of 330,000 active; also: potency is read from the fitted curve at half-maximal effect; % is scaled to controls: 0 for no effect and ±100 for the full control effect; nearly all actives have a fitted effect of over 80% in size
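ATP (10 uM final) was added to archaeal chaperonin (25 nM final) after 10 min exposure to test compound at 37°C; after 30 min further incubation, ADP was detected by competitive TR-FRET.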
A-T KAP1 phos: potential ataxia-telangiectasia treatments restoring KAP-1 phosphorylation | F2112 A-T fibroblasts, KAP-1 phosphorylation AlphaLISA; neocarzinostatin DNA damage 30 min before lysis | Potency, µM (doses to about 57.5 µM), for inactives: at the top dose activation, most hits filed as activators | 0.19% of 320,000 active; also: potency is read from the fitted curve at half-maximal effect; % of control where 0% means no effect; nearly all actives have a fitted effect of over 45% in size
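ATM-like activity read as KAP-1 phosphorylation via AlphaLISA donor/acceptor antibody pairs after lysis and 6 hr at 25C. Cells were ATM-null patient fibroblasts (F2112, hTERT), dosed 60 min, then exposed to the DSB inducer NCS for 30 min.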
CCT modulator: modulators of cytosolic chaperonin (CCT/TRiC) activity; purified chaperonin ATPase assay, HTRF ADP detection, 30 min; activity change, % (no concentration beside the values), hits read low; 0.3% of 360,000 active; in the data active = activity change below about -30%; also: % is scaled to controls: 0 for no effect and ±100 for the full control effect
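We incubate TRiC, 40 or 20 nM final, with library compounds at 76 uM and 10 uM ATP for 30 min at 37 °C. ADP formed is detected with Transcreener HTRF reagents after 30 min at room temperature.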
BRCA1 expr up: increases BRCA1 expression. Potency, µM (top dose mostly 46.1 µM), without a hit: top-dose activation, actives largely listed as activators. MCF7-BRCA1-FFLuc reporter, luminescence, 48 h; response scale: scaled: vehicle 0%, 10 µM genistein 100%. 1.1% of 380,000 active. AID 624202; also: potency is read from the fitted curve at half-maximal effect; nearly all actives have a fitted effect of over 80% in size
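48 h compound treatment of MCF7-BRCA1-FFLuc cells (phenol-red free MEM, 37 °C), then 15 min with luciferase substrate and luminescence imaging.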
Starred values were filed as active, the others as inactive; i = inactive; ? = inconclusive; · = no result shown. Unless noted, calls follow the shape of the dose curve; as a rule, active = well fitted curve in the direction sought with a large enough effect; inconclusive = small, poorly fitted or top-dose-only effect, or another doubt; inactive = no such curve, though single readings can be large; an effect the other way counts as inactive or inconclusive.

SMILES	pAkt inh	Mm-Cpn inhibitor	A-T KAP1 phos	CCT modulator	BRCA1 expr up
COc1cc(NC(=O)CCc2c(C)nc3c(c(C)nn3-c3ccccc3)c2C)cc(OC)c1OC	·	·	·	·	7%
CN(C(=O)CSc1nnc(-c2ccccc2F)o1)c1ccccc1	i	-2%	-4%	2	11µM*
Cc1cnc2c(C)ccc(C)c2c1/C=C/c1ccc(N(C)C)cc1	·	·	·	·	-36%
O=C(NNC(=S)Nc1ccccc1Cl)c1ccccc1Cl	i	1%	-2%	-1	10µM*
CN(C)c1ccc(/C=N/NC(=O)c2ccnn2C)cc1	i	-7%	3%	-3	13µM*
O=C(COc1ccc2c(c1)OCO2)Nc1ccc2c(c1)oc1ccccc12	-96%*	0%	4%	-4	70%
Cc1ccccc1C1=Nn2c(nnc2-c2ccco2)SC1	i	1%	-27%	-1	-2%
C=C1C=C(C(F)F)n2ncc(C(=O)N3CCCCC3)c2N1	·	·	·	·	18%
CC(NC(=O)COC(=O)CNC(=O)c1ccccc1Cl)C1CC2CCC1C2 (stereo not given)	i	2%	1%	-40*	-10%
COc1ccc2sc(-c3ccc(S(C)(=O)=O)cc3)c(-c3ccc(SC)cc3)c2c1	i	20µM*	9%	-1	-22%
Cc1sc2ncn(/N=C/c3cn(-c4ccccc4)nc3-c3ccccc3)c(=O)c2c1C	·	·	·	·	5%
CCC1CCCCN1C(=O)CSc1nnc(-c2cccs2)o1 (stereo not given)	i	-10%	4%	-5	8.9µM*
Cc1nc2ccc(NC(=O)Cc3cccs3)cc2s1	i	2%	6%	-7	3.5µM*
O=C(Nc1cccc(NC(=O)c2ccco2)c1)c1ccccc1	i	-18%	-7%	0	-4%
C[N+](C)(C)c1ccc(/C=C/c2ccnc3ccccc23)cc1	·	·	·	·	-25%
COc1cc(C)ccc1OCc1cc(C(=O)N(Cc2c(C)nn(C)c2C)C2CC2)no1	i	1%	-4%	0	13µM*
CC(=O)NC(Cc1c[nH]c2ccccc12)C(=O)OCC(=O)Nc1ccc2c(c1)OCO2 (stereo not given)	i	0%	9%	3	54%
CC1=NN(C(C#N)c2ccc([N+](=O)[O-])cc2)C(C)(C)C1 (stereo not given)	i	1%	3.5µM*	1	7%
O=C(Nc1ccc(Br)cc1)Nc1ccccc1F	i	0%	8%	1	?
COC(=O)c1ccc(-c2ccc(Cl)cc2)nc1C	i	0%	31%	0	2µM*
CCCCNC(=O)Cn1cnc2c(cnn2-c2ccc(C)c(C)c2)c1=O	-84%*	1%	-1%	0	4%
O=C(CCCn1c(=O)c2ccccc2n(CC(=O)Nc2ccc(F)cc2F)c1=O)NCc1ccccc1Cl	·	·	·	·	0%
COc1ccc(-c2sc3ccc(OC)cc3c2C#CCCO)cc1	i	-11%	?	0	-49%
Cc1ccc(C(=O)c2cc3ccccc3o2)cc1C	i	-14%	·	-12	11µM*
Cc1ccc(/C=N/NC(=O)c2ccccn2)o1	i	0%	-4%	1	11µM*
SMILES	pAkt inh	Mm-Cpn inhibitor	A-T KAP1 phos	CCT modulator	BRCA1 expr up
COc1ccc(OCC(O)Cn2c(=N)n(CCN3CCCCC3)c3ccccc32)cc1 (stereo not given)	i	0%	3%	-1	-38%
CCc1nnc(NC(=O)c2ccc(OC)cc2)s1	i	-5%	1%	-2	7.1µM*
COc1cccc(C(=O)OCC(=O)Nc2sc3c(c2C(N)=O)CCC3)c1O	i	-2%	10%	-2	-30%
COc1ccc2sc(-c3ccccc3OC)c(-c3ccc(O)cc3)c2c1	i	-28%	-1%	-1	-22%
COc1ccc2nc(NC3=NCCC3)sc2c1	i	2%	-3%	-11	?
CN(C)CCNc1cc(N2CCN(C)CC2)ncn1	·	·	·	·	-2%
CCOC(=O)C1(Cc2cccc(OC)c2)CCCN(C(=O)c2ccc(OC)o2)C1 (stereo not given)	i	0%	6%	-2	?
Nc1nc2c(nc(N3CCOCC3)n2COCCO)c(=O)[nH]1	·	·	·	·	13%
O=C(NNC(=S)Nc1ccc(Cl)cc1)c1ccccc1	i	-4%	3%	-4	82%
Cc1cccc(NC(=O)c2cc(-c3cc(C)c(C)cc3O)n[nH]2)c1	i	-1%	-9%	1	?
CC1CCN(C(=S)NC(=O)c2ccc(C(C)(C)C)cc2)CC1	i	-5%	11%	1	2%
O=C(CCSc1ccccc1)Nc1nc2c(s1)CCCC2	i	-3%	2%	0	11µM*
COc1cc(CC(=O)OCC(=O)N2C(C)CCCC2C)cc(OC)c1OC (stereo not given)	i	0%	-13%	1	-1%
COC(=O)N1C(=O)[C@@](c2ccccc2)(C2CCCC2)N1C(=O)OC	i	2%	25µM*	0	-31%
Cc1cc(OCc2cc(C(=O)N(C)C3CCOC3)no2)cc(C)c1Cl (stereo not given)	i	-6%	13%	0	2.8µM*
COc1ccccc1C1=NC(c2ccccc2)CN1c1ccccc1 (stereo not given)	i	-8%	28µM*	-2	-33%
CCOc1ccc(-c2cn3ccccc3n2)cc1[N+](=O)[O-]	i	-1%	-2%	-3	4µM*
COc1cc(Cl)ccc1OCc1cc(C(=O)N2C[C@H]3CC[C@H]2C3)no1	i	1%	7%	2	11µM*
CCC(=O)Nc1ccc(NC(=O)c2ccco2)cc1	i	0%	6%	-1	2.5µM*
Cc1cccc(N2CCN(S(=O)(=O)c3ccc(-c4cnc(C5CC5)o4)cc3)CC2)c1C	·	·	·	·	-21%
O=C(NC(=O)c1ccc(Cl)cc1)Nc1ccc(-c2cnco2)cc1	·	-28%	-3%	·	·
Cc1ccc2c(C(=O)CN3CCCCC3CCO)c(C)[nH]c2c1 (stereo not given)	i	-2%	8%	-3	-39%
CNc1nc(N2CCCN(C)CC2)nc2cc(OC)c(OC)cc12	·	·	·	·	-21%
O=C(Nc1ccc2c(c1)OCCO2)C1CCCN1S(=O)(=O)c1ccc(Cl)cc1 (stereo not given)	-111%*	0%	-2%	0	0%
CCCC(=O)N/C(N)=N/c1nc2ccccc2o1	i	0%	-8%	-3	?
COc1ccc(-c2sc3ccc(N4CCOCC4)cc3c2-c2ccc(O)cc2)cc1	i	0%	-5%	1	0%

High-throughput results deposited in PubChem BioAssay by National Center for Advancing Translational Sciences (NCATS).
